Only some compounds are listed: those with a hit (about 0.45% of all), similar ones and a draw of the others.
FMDV FLuc = antivirals against foot and mouth disease virus; FMDV antiviral cell assay, firefly luciferase signal; Potency, µM (series often up to 57.5 µM), for the others: at the top dose activity change, negative = inhibition, usual class: inhibitors; 0.23% of 120,000 active; further: nearly all actives have a fitted effect of over 60% in size
FMDV Renilla = shows antiviral activity in FMDV Renilla assay. 0.32% of 120,000 active. FMDV replicon cells, Renilla luciferase signal. Potency, µM (titrated, usually from 57.5 µM), for inactives: top-dose activity change, negative = inhibition, usual class: inhibitors; further: nearly all actives have a fitted effect of over 55% in size
Starred values were filed as active, the others as inactive; ? = inconclusive; [ ] = another dose, or the depositor's remark. The call rests on the fitted dose curve. On the % scale 0 is the no-effect control and ±100 the full control effect; potency means the concentration at half of the fitted maximal effect.

SMILES	FMDV FLuc	FMDV Renilla
CCc1c(C)nc2nncn2c1NCc1ccc(Cl)cc1	-39.8%	?
CCCCc1ccc(NC(=O)COc2cccc3c(=O)n(C)ccc23)cc1	?	8.91µM*
CC(=O)NCc1ccc(-c2csc(-c3ccc(C)cc3)n2)o1	0.0%	-8.1%
C/C(=N/Nc1ccc(S(N)(=O)=O)cc1[N+](=O)[O-])c1cccc(Cl)c1	-7.5%	-7.4%
COC(=O)C(C)Sc1nnc(Nc2ccccc2F)s1 (stereo not drawn)	52.5%	-0.6%
O=C(CSc1nc(NC2CC2)c2ccccc2n1)NC1CC1	20.8%	22.0%
Cc1nc(C)c(-c2ccc(SCC(=O)Nc3ccc(C)c(F)c3)nn2)s1	2.6%	1.8%
CC(=O)c1ccc(/C=C/c2ccccc2)cc1	17.3%	16.1%
CCOc1cc(/C=N/O)ccc1O	49.2%	-1.0%
Cc1ccc(NC(=O)Cc2coc3ccc(C(C)C)cc23)cc1Cl	?	-19.1%
O=[N+]([O-])c1ccc(N/N=C/c2c[nH]c3ccccc23)c(S(=O)(=O)Nc2ccccc2Cl)c1	-18.1%	68.2%
Cc1ccc(NC(=O)C2CCCN2S(=O)(=O)c2ccc3c(c2)CCCC(=O)N3)cc1C (stereo not drawn)	35.5µM*	28.2µM*
Cc1cccc(-n2nnnc2C2(N3CCCC3)CCCC2)c1	-4.2%	16.3%
CCC(Oc1ccc(F)cc1)C(=O)Nc1nc(-c2ccc(F)cc2)ns1 (stereo not drawn)	25.1µM*	?
Cc1[nH]c2ccccc2c1C(=O)C(C)OC(=O)c1ccc2c(c1)NC(=O)CS2 (stereo not drawn)	35.5µM*	?
CCc1c(C)sc(NC(=O)C(F)(F)C(F)(F)C(F)(F)C(F)(F)F)c1C#N	22.4µM*	25.1µM*
COc1ccc(/C=C\c2onc(C)c2S(=O)(=O)N2CCC(C(=O)Nc3ccc(C)c(F)c3)CC2)cc1	-10.3%	-10.0%
COC1CC(OC2CCC3(/C=N/O)[C@H]4CCC5(C)C(C6=CC(=O)OC6)CCC5(O)[C@@H]4CCC3(O)C2)OC(C)C1O (stereo partly drawn)	?	0.355µM*
O=C(Nc1nc2c(s1)CCCCC2)c1ccc(Cl)cc1	-26.3%	10µM*
CCOC(=O)N/N=C1\c2ccccc2C2(O)NC(=O)NC12O (stereo not drawn)	9.8%	-17.1%
COc1ccc(CNC(=O)C(C)OC(=O)c2ccc3c(c2)NC(=O)CS3)cc1OC (stereo not drawn)	25.1µM*	?
NC(=O)C1(N)CCOCC1	-13.0%	-4.0%
CC(/C=C/N(C)C)=C\C=[N+](C)C	8.91µM*	3.98µM*
Cc1ccc(COC(=O)c2ccccc2Nc2ccccc2)cc1	0.0%	-6.0%[1.06 µM]
CNC(=O)c1ccc(OCc2coc(-c3cccc(F)c3)n2)cc1	-21.5%	-39.1%
SMILES	FMDV FLuc	FMDV Renilla
CCCn1c(-n2nc(C)cc2C)nc2c1c(=O)n(CCc1ccccc1)c(=O)n2C	-24.5%	?
Cc1ccccc1CNC(=O)CN1C(=O)CCCc2ccccc21	113.9%	31.6µM*
COc1ccc(NC(=O)COc2ccc(Cl)cc2)c2cccnc12	?	11.2µM*
CC(NC(=O)C1CCCCC1)c1ccc(NC(=O)C2CC2)cc1 (stereo not drawn)	10.8%	5.8%
COC(=O)c1ccc(CO/N=C/c2ccc(OCc3ccc(Cl)cc3)c(OC)c2)cc1	252.2%	3.9%
COc1cc(OC)cc(C(=O)Nc2ccc3oc(-c4ccccc4Cl)nc3c2)c1	0.0%	-10.0%
Cc1cccc(-c2nnc(SCCC(=O)O)o2)c1	1µM*	-8.9%
O=C1c2c(O)ccc(O)c2C(=O)c2c(NCCNCCO)ccc(NCCNCCO)c21	28.2µM*	?
COc1ccc2[nH]c(C)c(CCNCc3cccc(F)c3)c2c1	3.7%	35.7%
Cc1ccccc1CNc1ncnc2ccccc12	11.2µM*	?
COc1cc(C2CC(=O)c3c([nH]c(C(=O)OC4CCCC4)c3C)C2)cc(OC)c1OC (stereo not drawn)	?	8.91µM*
COc1ccc(-c2noc(CCCC(=O)Nc3ccc(S(=O)(=O)N4CCCCCC4)cc3)n2)cc1	31.6µM*	?
COc1ccc(C(=O)Nc2ccc(N3CCN(S(C)(=O)=O)CC3)cc2)cc1OC	-1.9%	9.2%
O=C(/C=C/N1CCC(Cc2ccccc2)CC1)C(F)(F)F	-16.2%	?
CCOC(=O)N1CCN(Cc2cc(=O)oc3cc(C)c(C)cc23)CC1	19.6%	10.7%
CNC(=O)c1ccccc1OCc1coc(-c2cccc(F)c2)n1	?	25.1µM*
Cc1ccc(-c2nc(SCC(=O)N3CCCC3c3ccc4c(c3)OCCO4)n[nH]2)cc1 (stereo not drawn)	?	20µM*
CN1CCN(c2ccc(C#N)cc2)CC1	2.82µM*	13.0%[1.06 µM]
COc1ccc(C(=O)Nc2nc(-c3nnn(-c4ccc(F)cc4F)c3C)ns2)cc1	43.3%	15.2%
CCOc1ccccc1CNCc1c(C(=O)O)n(Cc2ccccc2)c2cc(OC)ccc12	-20.5%	1.4%
